The nature of assay [1]: antimalarial activity against Dd2 strain (AID 2302;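 active = growth inhibition above 50% at the single 2 µM test dose, taken to imply half-maximal potency below 2 µM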;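 also: 0% = DMSO untreated growth and 100% = chloroquine plus artemisinin killed control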). As to conditions: P. falciparum Dd2 in RBCs, LDH growth readout, 72 h; at 2 µM; hits give high values.
Assay [2] is described as follows: HepG2 cytotoxicity, primary screen, cytotoxicity control for P. falciparum antimalarial project, cell-based, ATP luminescence (AID 2303;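 active = inhibition above 50%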;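 also: 0% = DMSO wells and 100% = digitonin-killed cells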). As to conditions: HepG2 viability, 24-48 h, at 10 µM, hits give high values.
Assay [3] deals with L-lactate dehydrogenase (Plasmodium falciparum (isolate CDC / Honduras)) (UniProt Q27743). Briefly: PfLDH activity inhibition – cell lysate, 3D7 strain, counter-screen for P. falciparum growth inhibition project (AID 2304).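 Also: 0% = vehicle and 100% = reference inhibitor.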 The conditions noted are these: P. falciparum 3D7 crude extract, LDH APAD/NBT absorbance; at 2 µM; hits give high values.
A short description of assay [4]: inhibition of 3D7 malaria parasite growth – strain 3D7 (AID 2306).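 Also: 0% = DMSO wells and 100% = chloroquine plus artemisinin control wells.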 As to conditions: P. falciparum 3D7 erythrocytic growth, LDH absorbance, 72 h; at 2 µM; hits give high values.
For assay [5], the target named is Calcium-dependent protein kinase 1 (Plasmodium falciparum (isolate 3D7)) (UniProt P62344). Briefly: PfCDPK1 kinase inhibitors, biochemical, TCAMS library (AID 1159585; cut-off not given, nearly all actives have IC50 up to about 0.98 µM;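 also: inhibitors leave more ATP so luminescence rises with inhibition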). As to conditions: recombinant PfCDPK1, Kinase-Glo ATP depletion luminescence.
Assay [6] concerns the target Plasmodium falciparum protein kinase 6 (PK6, PF3D7_1337100) (UniProt Q8IDW1). The experiment in a line: PfPK6 kinase inhibitors, biochemical, TCAMS library (AID 1159586). As to conditions: recombinant PfPK6, Kinase-Glo ATP depletion luminescence.
The target of assay [7] is Protein kinase 7 (PK7), Plasmodium falciparum 3D7 (PF3D7_0213400) (UniProt Q7YTF7). The experiment in a line: inhibition of Plasmodium PK7 catalytic activity – biochemical, TCAMS antimalarial set, Kinase-Glo luminescence (AID 1159587). As to conditions: recombinant PfPK7, Kinase-Glo ATP depletion luminescence. (Kinase-Glo reads ATP consumption through a luciferase reaction.)

Assay [8] has as its target Calcium-dependent protein kinase 4 (Plasmodium falciparum (isolate 3D7)) (UniProt Q8IBS5). The experiment in a line: PfCDPK4 kinase inhibitors, biochemical, TCAMS library (AID 1159588; cut-off not given, nearly all actives have IC50 up to about 0.91 µM). The conditions noted are these: recombinant PfCDPK4, Kinase-Glo ATP depletion luminescence.

Values without a mark were called inactive. For some assays here: Results with a measured potency or affinity are listed apart. The source made the active and inactive calls. Unless noted, no rule for the calls is given here.

In general, inhibition refers to the drop in the measured response relative to a control, in per cent.

Chain of Protein kinase 7 (PK7), Plasmodium falciparum 3D7 (PF3D7_0213400) (Q7YTF7 1-343): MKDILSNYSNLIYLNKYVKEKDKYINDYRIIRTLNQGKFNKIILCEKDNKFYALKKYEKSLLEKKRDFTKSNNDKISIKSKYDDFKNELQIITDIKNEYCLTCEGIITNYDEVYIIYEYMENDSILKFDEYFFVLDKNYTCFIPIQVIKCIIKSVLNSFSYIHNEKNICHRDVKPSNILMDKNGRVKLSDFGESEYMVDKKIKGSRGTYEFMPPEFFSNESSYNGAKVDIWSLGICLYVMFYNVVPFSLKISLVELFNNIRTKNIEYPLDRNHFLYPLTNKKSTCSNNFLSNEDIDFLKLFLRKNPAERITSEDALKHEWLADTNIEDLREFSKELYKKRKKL
Chain of Plasmodium falciparum protein kinase 6 (PK6, PF3D7_1337100) (Q8IDW1 1-305): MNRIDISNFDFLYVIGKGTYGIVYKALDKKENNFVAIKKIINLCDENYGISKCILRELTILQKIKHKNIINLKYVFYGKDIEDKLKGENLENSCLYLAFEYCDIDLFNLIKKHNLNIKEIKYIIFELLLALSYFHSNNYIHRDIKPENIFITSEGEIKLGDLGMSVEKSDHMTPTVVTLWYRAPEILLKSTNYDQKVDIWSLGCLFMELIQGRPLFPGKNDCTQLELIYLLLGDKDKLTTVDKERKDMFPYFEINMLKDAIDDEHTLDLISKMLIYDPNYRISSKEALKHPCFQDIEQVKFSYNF
Chain of L-lactate dehydrogenase (Plasmodium falciparum (isolate CDC / Honduras)) (Q27743 whole entry, looked up): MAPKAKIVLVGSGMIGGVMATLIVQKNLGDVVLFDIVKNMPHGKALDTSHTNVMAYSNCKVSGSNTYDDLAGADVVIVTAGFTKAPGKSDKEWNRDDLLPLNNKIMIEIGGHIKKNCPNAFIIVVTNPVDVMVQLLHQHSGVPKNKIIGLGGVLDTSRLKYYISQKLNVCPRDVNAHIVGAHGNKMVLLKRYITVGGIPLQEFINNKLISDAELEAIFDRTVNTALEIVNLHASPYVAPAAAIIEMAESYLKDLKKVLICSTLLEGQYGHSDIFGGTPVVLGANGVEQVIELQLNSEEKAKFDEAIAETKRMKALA
Chain of Calcium-dependent protein kinase 1 (Plasmodium falciparum (isolate 3D7)) (P62344 whole entry, looked up): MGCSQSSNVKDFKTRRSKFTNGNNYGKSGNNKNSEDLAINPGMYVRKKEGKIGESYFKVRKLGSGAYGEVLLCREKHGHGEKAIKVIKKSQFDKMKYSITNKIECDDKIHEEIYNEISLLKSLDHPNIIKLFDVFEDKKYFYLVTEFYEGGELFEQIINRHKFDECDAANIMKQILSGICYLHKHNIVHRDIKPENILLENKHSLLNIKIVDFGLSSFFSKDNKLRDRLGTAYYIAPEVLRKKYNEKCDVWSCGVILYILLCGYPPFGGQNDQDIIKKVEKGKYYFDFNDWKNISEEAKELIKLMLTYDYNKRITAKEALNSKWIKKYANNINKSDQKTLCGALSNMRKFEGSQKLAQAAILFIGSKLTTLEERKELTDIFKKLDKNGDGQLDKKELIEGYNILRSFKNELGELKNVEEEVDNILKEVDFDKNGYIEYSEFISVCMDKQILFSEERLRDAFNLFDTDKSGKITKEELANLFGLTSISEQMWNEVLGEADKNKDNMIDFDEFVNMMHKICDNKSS
Chain of Calcium-dependent protein kinase 4 (Plasmodium falciparum (isolate 3D7)) (Q8IBS5 whole entry, looked up): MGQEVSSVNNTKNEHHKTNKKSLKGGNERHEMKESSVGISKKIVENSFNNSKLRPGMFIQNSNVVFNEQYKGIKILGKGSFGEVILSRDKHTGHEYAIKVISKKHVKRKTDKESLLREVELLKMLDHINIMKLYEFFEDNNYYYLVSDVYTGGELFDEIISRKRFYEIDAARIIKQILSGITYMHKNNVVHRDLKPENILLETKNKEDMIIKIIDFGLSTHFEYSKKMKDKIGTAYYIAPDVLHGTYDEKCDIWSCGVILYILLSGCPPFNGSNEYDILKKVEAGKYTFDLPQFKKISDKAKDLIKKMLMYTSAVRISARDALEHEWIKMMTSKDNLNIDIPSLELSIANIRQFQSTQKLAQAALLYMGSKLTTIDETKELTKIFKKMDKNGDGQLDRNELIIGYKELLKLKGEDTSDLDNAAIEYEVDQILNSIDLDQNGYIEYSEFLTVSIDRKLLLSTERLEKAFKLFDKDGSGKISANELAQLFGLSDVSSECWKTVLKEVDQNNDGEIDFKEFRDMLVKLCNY

Consider `C=CCn1c(=N)c(C(=O)NC2CCCCC2)cc2c(=O)n3cccc(C)c3nc21`, for which the growth inhibition in assay [1] was 58% (active); in assay [4], 92% (active). Also, the inhibition in assay [2] was 0%; in assay [3], 4%. Besides, the outcome in assay [5], in assay [6], in assay [7] and in assay [8] was inactive.

`O=C(/C=C/c1cccc2ccccc12)NCCCCCN1CCC(c2c[nH]c3ccccc23)CC1`: the growth inhibition in assay [1] is 6%; in assay [4] it was 92% (active). Besides, the values for the inhibition in assay [2] and in assay [3] were 55% (active) and -1%, respectively. Moreover, the result in assay [5], in assay [6], in assay [7] and in assay [8] was inactive.

`CCCCCCOc1ccc(N2C(N)=NC(N)=NC2(C)C)cc1`: the growth inhibition in assay [1] was 0%; in assay [4], 98% (active). The results for the inhibition in assay [2] and in assay [3] were 5% and 7%, respectively. In addition, the result in assay [5], in assay [6], in assay [7] and in assay [8] was inactive.

As for `COc1ccc(-c2cccc(NC(=O)c3ccc(C#N)cc3)c2)cc1CN(C)CCN(C)C`, the growth inhibition was 18% in assay [1] and 90% (active) in assay [4]. The inhibition is 14% in assay [2] and 3% in assay [3]. Moreover, the result in assay [5], in assay [6], in assay [7] and in assay [8] was inactive.

For the compound `O=C(N[C@H]1CCN(Cc2ccc(OC3CCN(Cc4ccccc4)CC3)c(Cl)c2)C1)c1ccc(Cl)c(Cl)c1`, the results for the growth inhibition in assay [1] and in assay [4] were 11% and 99% (active), respectively. The inhibition in assay [2] was 59% (active); in assay [3] it was 0%. Moreover, the outcome in assay [5], in assay [6], in assay [7] and in assay [8] was inactive.

As for `Cc1cc2nc(-c3ccc(/C=C/C(=O)NC4CCN(Cc5ccccc5)CC4)cc3)[nH]c2cc1C`, the growth inhibition in assay [1] is 89% (active); in assay [4], 98% (active). Moreover, the inhibition in assay [2] was 18%; in assay [3] it was -2%. Moreover, the result in assay [5], in assay [6], in assay [7] and in assay [8] was inactive.

As for `NC(N)=NC(=O)Nc1cc(Cl)c(Br)c(Cl)c1`, the growth inhibition in assay [1] and in assay [4] was 101% (active) each time. For the same compound, the inhibition in assay [2] was 6%; in assay [3], 4%. For the same compound, the result in assay [5], in assay [6], in assay [7] and in assay [8] was inactive.

With `CN(C)C1CCN(CC#Cc2cc3ncnc(Nc4ccc(OCc5cccc(F)c5)c(Cl)c4)c3s2)CC1`, the growth inhibition in assay [1] is 5%; in assay [4], 85% (active). Moreover, the inhibition was 34% in assay [2] and -5% in assay [3]. Besides, the result in assay [5], in assay [6], in assay [7] and in assay [8] was inactive.

In the case of `CC(C)C1C(O)=C(c2ccc3ccccc3c2)C(=O)N1Cc1cccc(F)c1` (configuration not stated), the growth inhibition in assay [1] is 82% (active); in assay [4], 97% (active). The inhibition in assay [2] and in assay [3] was 3% throughout. Moreover, the outcome in assay [5], in assay [6], in assay [7] and in assay [8] was inactive.

Turning to `CCOc1cc(C(=O)Nc2cccnc2)ccc1-c1nc2cc(Cl)c(Cl)cc2[nH]1`, the growth inhibition was 70% (active) in assay [1] and 100% (active) in assay [4]. The inhibition in assay [2] was 9%; in assay [3] it was 0%. The outcome in assay [5], in assay [6], in assay [7] and in assay [8] was inactive.

As for `CCNC(=O)Nc1ccc(N(C)c2ccnc(NC3CC3)n2)cc1`, the growth inhibition in assay [1] was 80% (active); in assay [4], 100% (active). Besides, the inhibition in assay [2] is 21%; in assay [3] it was -5%. The outcome in assay [5], in assay [6], in assay [7] and in assay [8] was inactive.

Turning to `CCN(CCCN1CCCCC1)c1cc(C)nc(Nc2ccc(C)c(Br)c2)n1`, the growth inhibition was 98% (active) in assay [1] and 102% (active) in assay [4]. Also, the inhibition in assay [2] was 42%; in assay [3] it was -8%. The result in assay [5], in assay [6], in assay [7] and in assay [8] was inactive.

Consider `COc1cc(CNCCCNc2cc(=O)c3ccccc3[nH]2)c2c(c1)C(C)CN2C(=O)OC(C)(C)C` (configuration not stated), for which the growth inhibition in assay [1] was 87% (active); in assay [4] it was 96% (active). Moreover, the inhibition in assay [2] is -5%; in assay [3] it was 2%. The outcome in assay [5], in assay [6], in assay [7] and in assay [8] was inactive.

`CCN(CC)CCn1c2ccccc2c2ccc(C(=O)Nc3ccc4sc(C)nc4c3)cc21`: the growth inhibition in assay [1] was 26%; in assay [4], 84% (active). Besides, the inhibition in assay [2] is 97% (active); in assay [3] it was -5%. Besides, the result in assay [5], in assay [6], in assay [7] and in assay [8] was inactive.

With `O=C(N[C@@H]1C[C@H]1c1ccccc1)N(CCCn1ccnc1)Cc1csc(-c2ccc(CNCc3ccccc3)cc2)n1`, the figures for the growth inhibition in assay [1] and in assay [4] were 20% and 96% (active), respectively. Also, the inhibition is 6% in assay [2] and 2% in assay [3]. Besides, the result in assay [5], in assay [6], in assay [7] and in assay [8] was inactive.

As to `N#Cc1ccc2[nH]cc(-c3cn4cc(SC5CCCC5)ccc4n3)c2c1`, the growth inhibition in assay [1] is 21%; in assay [4] it was 92% (active). Further, the results for the inhibition in assay [2] and in assay [3] were 1% and 3%, respectively. Further, the result in assay [5], in assay [6], in assay [7] and in assay [8] was inactive.

Consider `CCCCCCCC1=NN2C(=N)C(=Cc3cc(Br)c(OCc4ccc(F)cc4)c(OCC)c3)C(=O)N=C2S1`, for which the growth inhibition was -6% in assay [1] and 95% (active) in assay [4]. In addition, the inhibition is 4% in assay [2] and 0% in assay [3]. Besides, the outcome in assay [5], in assay [6], in assay [7] and in assay [8] was inactive.

Turning to `NC(=O)c1ccc(NC(=O)CN(Cc2ccc(Cl)cc2)S(=O)(=O)c2ccccc2)cc1`, the figures for the growth inhibition in assay [1] and in assay [4] were 75% (active) and 90% (active), respectively. In addition, the results for the inhibition in assay [2] and in assay [3] were 2% and 6%, respectively. In addition, the outcome in assay [5], in assay [6], in assay [7] and in assay [8] was inactive.

Consider `O=S(=O)(c1cc(Cl)ccc1Cl)N1CCCCC(c2ccc(C(F)(F)F)cc2)=N1`, for which the growth inhibition is 68% (active) in assay [1] and 87% (active) in assay [4]. In addition, the inhibition in assay [2] is 15%; in assay [3], -1%. The result in assay [5], in assay [6], in assay [7] and in assay [8] was inactive.

The values above are taken from PubChem BioAssay.
